Measurements reported in the supplement of paper PMC8253809.
“And” between values parts separate entries of the source, which are not always exact repeats. Equal entries are not always repeated.

What was measured:
Test in all cases: growth inhibition (% activity, log2 RLU normalised to DMSO / staurosporine); higher = more growth inhibition
Conditions in all cases: 33 µM
DIPGX29 = system: DIPGX29 (H3.3 K27M diffuse intrinsic pontine glioma line)
Summary of the method: (§1)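 pHGG cell lines and H9-derived neural stem cells were grown on Geltrex-coated 384-well plates. Approved drugs were added by pin tool at a single final concentration of about 33 μM, in triplicate, for 7 days at 37 °C, 5% CO2. CellTiter-Glo luminescence was log2-transformed and normalised per plate to % activity between solvent and positive control wells. The growth-inhibition value is the median over replicates.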

DIPGX37 = system: DIPGX37 (H3.3 K27M diffuse intrinsic pontine glioma line)
Summary of the method: as §1

DIPGX7 = system: DIPGX7 (H3.3 K27M diffuse intrinsic pontine glioma line)
Summary of the method: as §1

DIPGX9 = system: DIPGX9 (diffuse intrinsic pontine glioma line)
Summary of the method: as §1

HGGX39 = system: HGGX39 (paediatric high-grade glioma line)
Summary of the method: as §1

HGGX6 = system: HGGX6 (H3.3 G34R paediatric high-grade glioma line)
Summary of the method: as §1

HNSC = system: HNSC
Summary of the method: as §1

SUDIPGIV = system: SUDIPGIV (diffuse intrinsic pontine glioma line)
Summary of the method: as §1

SUDIPGVI = system: SUDIPGVI (diffuse intrinsic pontine glioma line)
Summary of the method: as §1

SUDIPGXIII = system: SUDIPGXIII (diffuse intrinsic pontine glioma line)
Summary of the method: as §1

CN1CCN(C2=Nc3cc(Cl)ccc3Nc3ccccc32)CC1
growth inhibition (DIPGX29): 3.8%
growth inhibition (DIPGX37): 0.486%
growth inhibition (DIPGX7): 1.02%
growth inhibition (DIPGX9): -2.02%
growth inhibition (HGGX39): 1.24%
growth inhibition (HGGX6): 0.753%
growth inhibition (HNSC): -1.26%
growth inhibition (SUDIPGIV): -0.494%
growth inhibition (SUDIPGVI): -5.31%
growth inhibition (SUDIPGXIII): -1.11%

NNc1nncc2ccccc12
growth inhibition (DIPGX29): -0.649%
growth inhibition (DIPGX37): 0.926%
growth inhibition (DIPGX7): -0.1%
growth inhibition (DIPGX9): 1.44%
growth inhibition (HGGX39): 2.03%
growth inhibition (HGGX6): 0.883%
growth inhibition (HNSC): -1.94%
growth inhibition (SUDIPGIV): 2.81%
growth inhibition (SUDIPGVI): -2.33%
growth inhibition (SUDIPGXIII): -0.215%

CC(C)(C)NCC(O)c1ccc(O)c(CO)c1 (stereo not given)
growth inhibition (DIPGX29): -2.88%
growth inhibition (DIPGX37): -1.32%
growth inhibition (DIPGX7): -0.0436%
growth inhibition (DIPGX9): -1.85%
growth inhibition (HGGX39): -1.15%
growth inhibition (HGGX6): 1.2%
growth inhibition (HNSC): -1.34%
growth inhibition (SUDIPGIV): 1.26%
growth inhibition (SUDIPGVI): -4.26%
growth inhibition (SUDIPGXIII): 1.25%

CC(C)CC(N)=O
growth inhibition (DIPGX29): 0.179%
growth inhibition (DIPGX37): 0.749%
growth inhibition (DIPGX7): -0.469%
growth inhibition (DIPGX9): -0.164%
growth inhibition (HGGX39): 0.0712%
growth inhibition (HGGX6): 1.61%
growth inhibition (HNSC): -1.96%
growth inhibition (SUDIPGIV): -1.02%
growth inhibition (SUDIPGVI): -0.151%
growth inhibition (SUDIPGXIII): -12.8%

COc1cc([C@@H]2c3cc4c(cc3[C@@H](O[C@@H]3O[C@@H]5CO[C@@H](C)O[C@H]5[C@H](O)[C@H]3O)[C@H]3COC(=O)[C@H]23)OCO4)cc(OC)c1O
growth inhibition (DIPGX29): 12.6%
growth inhibition (DIPGX37): 4.92%
growth inhibition (DIPGX7): 8.84%
growth inhibition (DIPGX9): 24.1%
growth inhibition (HGGX39): 10.5%
growth inhibition (HGGX6): 9.51%
growth inhibition (HNSC): 61.4%
growth inhibition (SUDIPGIV): 38.2%
growth inhibition (SUDIPGVI): 3.89%
growth inhibition (SUDIPGXIII): 5.92%

N=C(N)N
growth inhibition (DIPGX29): -0.83%
growth inhibition (DIPGX37): 2.64%
growth inhibition (DIPGX7): 1.54%
growth inhibition (DIPGX9): 0.0493%
growth inhibition (HGGX39): 0.625%
growth inhibition (HGGX6): -0.897%
growth inhibition (HNSC): 7.78%
growth inhibition (SUDIPGIV): 1.72%
growth inhibition (SUDIPGVI): -0.000495%
growth inhibition (SUDIPGXIII): -1.47%

CCC[C@@H]1C[C@@H](C(=O)N[C@@H]([C@H]2O[C@H](SC)[C@H](O)[C@@H](O)[C@H]2O)[C@H](C)Cl)N(C)C1
growth inhibition (DIPGX29): 1.54% and 0.31%
growth inhibition (DIPGX37): 0.378% and 0.388%
growth inhibition (DIPGX7): 2.54% and -0.297%
growth inhibition (DIPGX9): -0.222% and -0.00863%
growth inhibition (HGGX39): 1.92% and 0.31%
growth inhibition (HGGX6): 0.389% and -3.2%
growth inhibition (HNSC): 3.24% and 18.2%
growth inhibition (SUDIPGIV): 2.02% and 2.11%
growth inhibition (SUDIPGVI): 2.1% and -0.349%
growth inhibition (SUDIPGXIII): -1.04% and -3.03%

N=S(=O)(O)Cc1noc2ccccc12
growth inhibition (DIPGX29): -1.43%
growth inhibition (DIPGX37): -1.83%
growth inhibition (DIPGX7): -1.41%
growth inhibition (DIPGX9): -1.19%
growth inhibition (HGGX39): -0.682%
growth inhibition (HGGX6): -1.72%
growth inhibition (HNSC): -4.88%
growth inhibition (SUDIPGIV): -1.71%
growth inhibition (SUDIPGVI): -4.93%
growth inhibition (SUDIPGXIII): -0.253%

OC(CCN1CCCCC1)(c1ccccc1)C1CC2C=CC1C2 (stereo not given)
growth inhibition (DIPGX29): -0.000402%
growth inhibition (DIPGX37): -2.1%
growth inhibition (DIPGX7): 1.09%
growth inhibition (DIPGX9): -1.44%
growth inhibition (HGGX39): -1.06%
growth inhibition (HGGX6): -1.38%
growth inhibition (HNSC): 0.31%
growth inhibition (SUDIPGIV): -2.82%
growth inhibition (SUDIPGVI): -4.33%
growth inhibition (SUDIPGXIII): 1%

C=C1c2cccc(O)c2C(O)=C2C(=O)[C@]3(O)C(O)=C(C(N)=O)C(=O)[C@@H](N(C)C)[C@@H]3[C@@H](O)[C@H]12
growth inhibition (DIPGX29): -0.484%
growth inhibition (DIPGX37): 2.83%
growth inhibition (DIPGX7): -0.0391%
growth inhibition (DIPGX9): -1.06%
growth inhibition (HGGX39): 2.68%
growth inhibition (HGGX6): -0.509%
growth inhibition (HNSC): 0.179%
growth inhibition (SUDIPGIV): 2.28%
growth inhibition (SUDIPGVI): -1.04%
growth inhibition (SUDIPGXIII): 1.14%

CC(C)[C@H](N)C(=O)OCCOCn1cnc2c(=O)nc(N)[nH]c21
growth inhibition (DIPGX29): 0.298%
growth inhibition (DIPGX37): 0.698%
growth inhibition (DIPGX7): -1.22%
growth inhibition (DIPGX9): 1.11%
growth inhibition (HGGX39): 0.616%
growth inhibition (HGGX6): 1.05%
growth inhibition (HNSC): -0.55%
growth inhibition (SUDIPGIV): -0.767%
growth inhibition (SUDIPGVI): 0.129%
growth inhibition (SUDIPGXIII): 1.61%

OC(CCN1CCCC1)(c1ccccc1)C1CCCCC1 (stereo not given)
growth inhibition (DIPGX29): -1.59%
growth inhibition (DIPGX37): 0.342%
growth inhibition (DIPGX7): -1.45%
growth inhibition (DIPGX9): -1.38%
growth inhibition (HGGX39): -2.22%
growth inhibition (HGGX6): -0.386%
growth inhibition (HNSC): -0.926%
growth inhibition (SUDIPGIV): -0.217%
growth inhibition (SUDIPGVI): -0.619%
growth inhibition (SUDIPGXIII): -1.02%

CO[C@@]1(NC(=O)C(C(=O)O)c2ccc(O)cc2)C(=O)N2C(C(=O)O)=C(CSc3nnnn3C)CO[C@@H]21 (stereo not given in full)
growth inhibition (DIPGX29): -1.75%
growth inhibition (DIPGX37): -0.992%
growth inhibition (DIPGX7): -0.554%
growth inhibition (DIPGX9): -0.636%
growth inhibition (HGGX39): -0.0428%
growth inhibition (HGGX6): 0.31%
growth inhibition (HNSC): -3.08%
growth inhibition (SUDIPGIV): -1.1%
growth inhibition (SUDIPGVI): 0.787%
growth inhibition (SUDIPGXIII): -4.5%

C[C@]12CCC(=O)C=C1[C@@H]1C[C@@H]1[C@H]1[C@@H]3[C@@H]4C[C@@H]4[C@@]4(CCC(=O)O4)[C@@]3(C)CC[C@@H]12
growth inhibition (DIPGX29): 0.956%
growth inhibition (DIPGX37): 1.46%
growth inhibition (DIPGX7): 0.0985%
growth inhibition (DIPGX9): 0.611%
growth inhibition (HGGX39): 2.45%
growth inhibition (HGGX6): 2.65%
growth inhibition (HNSC): 0.782%
growth inhibition (SUDIPGIV): 0.914%
growth inhibition (SUDIPGVI): 2.83%
growth inhibition (SUDIPGXIII): 0.882%

C#CCN[C@@H]1CCc2ccccc21
growth inhibition (DIPGX29): 1.3%
growth inhibition (DIPGX37): 4.12%
growth inhibition (DIPGX7): 1.95%
growth inhibition (DIPGX9): 1.74%
growth inhibition (HGGX39): 3.31%
growth inhibition (HGGX6): -0.441%
growth inhibition (HNSC): 12.3%
growth inhibition (SUDIPGIV): 2.79%
growth inhibition (SUDIPGVI): 1.93%
growth inhibition (SUDIPGXIII): 0.598%

N#C[C@@H]1C[C@@H]2C[C@@H]2N1C(=O)[C@@H](N)C12CC3CC(CC(O)(C3)C1)C2
growth inhibition (DIPGX29): 2.2%
growth inhibition (DIPGX37): 1.41%
growth inhibition (DIPGX7): 1.21%
growth inhibition (DIPGX9): 0.435%
growth inhibition (HGGX39): 5.53%
growth inhibition (HGGX6): 2.65%
growth inhibition (HNSC): 8.15%
growth inhibition (SUDIPGIV): 7.37%
growth inhibition (SUDIPGVI): 2.7%
growth inhibition (SUDIPGXIII): 7.88%

CC(/C=C1\SC(=S)N(CC(=O)O)C1=O)=C\c1ccccc1
growth inhibition (DIPGX29): -1.36%
growth inhibition (DIPGX37): -1.28%
growth inhibition (DIPGX7): -1.21%
growth inhibition (DIPGX9): 0.579%
growth inhibition (HGGX39): -0.83%
growth inhibition (HGGX6): -0.392%
growth inhibition (HNSC): -2.25%
growth inhibition (SUDIPGIV): -1.67%
growth inhibition (SUDIPGVI): -1.06%
growth inhibition (SUDIPGXIII): 1.76%

CC(C(=O)O)c1ccc(C(=O)c2cccs2)cc1 (stereo not given)
growth inhibition (DIPGX29): -1.23%
growth inhibition (DIPGX37): -0.791%
growth inhibition (DIPGX7): -0.391%
growth inhibition (DIPGX9): -0.699%
growth inhibition (HGGX39): -0.848%
growth inhibition (HGGX6): 1.96%
growth inhibition (HNSC): -0.802%
growth inhibition (SUDIPGIV): -4.32%
growth inhibition (SUDIPGVI): 0.938%
growth inhibition (SUDIPGXIII): -0.105%

Cn1c(=O)c2[nH]cnc2n(C)c1=O
growth inhibition (DIPGX29): -2.13%
growth inhibition (DIPGX37): 0.51%
growth inhibition (DIPGX7): -0.294%
growth inhibition (DIPGX9): -0.0831%
growth inhibition (HGGX39): -0.447%
growth inhibition (HGGX6): 0.444%
growth inhibition (HNSC): -5.61%
growth inhibition (SUDIPGIV): -0.366%
growth inhibition (SUDIPGVI): -2.69%
growth inhibition (SUDIPGXIII): -1.98%

CCCc1nc2c(C)cc(-c3nc4ccccc4n3C)cc2n1Cc1ccc(-c2ccccc2C(=O)O)cc1
growth inhibition (DIPGX29): -1.54%
growth inhibition (DIPGX37): -0.467%
growth inhibition (DIPGX7): -0.895%
growth inhibition (DIPGX9): -0.132%
growth inhibition (HGGX39): -1.04%
growth inhibition (HGGX6): -1.06%
growth inhibition (HNSC): -0.614%
growth inhibition (SUDIPGIV): -2.37%
growth inhibition (SUDIPGVI): 0.572%
growth inhibition (SUDIPGXIII): -1.14%

CCN1CCCC1CNC(=O)c1cc(S(N)(=O)=O)ccc1OC (stereo not given)
growth inhibition (DIPGX29): 1.2%
growth inhibition (DIPGX37): 3.95%
growth inhibition (DIPGX7): 2.35%
growth inhibition (DIPGX9): 1.38%
growth inhibition (HGGX39): 2.29%
growth inhibition (HGGX6): 0.912%
growth inhibition (HNSC): 1.32%
growth inhibition (SUDIPGIV): 0.319%
growth inhibition (SUDIPGVI): 3.68%
growth inhibition (SUDIPGXIII): 0.786%

Clc1ccc2c(c1)CCc1cccnc1C2=C1CCNCC1
growth inhibition (DIPGX29): -4.02%
growth inhibition (DIPGX37): -0.355%
growth inhibition (DIPGX7): -2.28%
growth inhibition (DIPGX9): -0.408%
growth inhibition (HGGX39): 0.308%
growth inhibition (HGGX6): -1.66%
growth inhibition (HNSC): 0.109%
growth inhibition (SUDIPGIV): -0.876%
growth inhibition (SUDIPGVI): -0.303%
growth inhibition (SUDIPGXIII): 0.814%
